SMILES strings stand for the structures. Several values for one entry are separate records, joined by “and”; a condition that tells them apart may be missing. Identical values can stand only once. About 16,000 (7.3%) of roughly 220,000 compounds were called active. Another 25% or so got no clear call; they are omitted. Calls follow the shape of the dose curve; as a rule, active = well fitted inhibition curve with a large enough effect (not every such curve was filed as active); inconclusive = small, poorly fitted or top-dose-only effect, or another doubt; inactive = no such curve, though single readings can be large or run the other way. The list comes from a sample in which actives are over-represented; it also holds similar structures and randomly drawn compounds. Entries that show only a call come without a potency.
Potency is read from the fitted curve at half-maximal effect.

In the experiment the target is Aldehyde dehydrogenase 1A1 (Homo sapiens) (UniProt P00352). In words: qHTS Assay for Inhibitors of Aldehyde Dehydrogenase 1 (ALDH1A1). The following applies: Purified ALDH1A1, NADH fluorescence, propionaldehyde substrate; series mostly up to 75.3 µM. A general note: qHTS replaces the single test concentration by a dilution series.
Chain of Aldehyde dehydrogenase 1A1 (Homo sapiens) (P00352 whole entry, looked up): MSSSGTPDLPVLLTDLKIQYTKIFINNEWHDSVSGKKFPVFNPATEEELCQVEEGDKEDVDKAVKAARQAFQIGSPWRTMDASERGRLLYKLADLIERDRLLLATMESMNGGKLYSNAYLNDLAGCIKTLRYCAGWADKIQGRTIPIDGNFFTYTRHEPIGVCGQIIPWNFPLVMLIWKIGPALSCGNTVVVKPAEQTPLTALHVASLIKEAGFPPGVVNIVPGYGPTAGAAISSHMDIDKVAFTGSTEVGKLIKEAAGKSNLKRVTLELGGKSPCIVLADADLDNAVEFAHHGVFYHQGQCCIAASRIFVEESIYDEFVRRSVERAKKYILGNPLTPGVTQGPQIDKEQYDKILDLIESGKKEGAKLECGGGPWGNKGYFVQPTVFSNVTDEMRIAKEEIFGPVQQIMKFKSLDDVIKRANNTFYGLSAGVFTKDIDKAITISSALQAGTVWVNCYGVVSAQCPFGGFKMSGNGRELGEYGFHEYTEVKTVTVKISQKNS
Regarding `Cc1ccc(S(=O)(=O)N2CCN(C(=O)c3cccs3)CC2)cc1`, the Potency entry is “inactive”. Still for that read-out and setting: for `NCCC(=O)c1ccccc1N` the value was “inactive”; for `O=C(COC(=O)c1ccc2c(c1)OCCO2)NCc1ccccc1`, “inactive”; for `COc1cccc(NS(=O)(=O)c2ccc3[nH]cc(C(=O)NCCCOC(C)C)c(=O)c3c2)c1`, 11.2 µM (active). The same measure, in the same setting: to `COC1(C2=NCCN2)COc2ccccc2O1` (stereo unspecified) belongs “inactive”; to `Cc1ccc(NC(=O)OCc2cncs2)cc1`, “inactive”; to `Cc1ccc2c(c1)C1CN(C)CCC1N2C(=S)Nc1ccc(Cl)cc1Cl` (stereo unspecified), “inactive”. On the same count and under the same terms, for `CCc1ccc(NC(=O)N2CCN(c3ccccc3)CC2)cc1` the value was “inactive”.

With `COc1ccc(C(=S)Nc2ccccc2)cc1`, the Potency entry is “inactive”. With `COc1cc(OC)cc(C(=O)NC(=S)N2CCN(c3ccc(C(F)(F)F)cc3[N+](=O)[O-])CC2)c1`, the Potency result was “inactive”. The same measure, in the same setting: for `O=c1c(Cl)c(NC2CC2)cnn1-c1ccccc1` the value was “inactive”; for `C=C(C)COc1ccc(-c2nc(N)ncc2-c2ccccc2OC)c(O)c1`, “inactive”; for `CN1CCN(C2=NCCO2)CC1`, “inactive”. Still for that read-out and setting: to `S=C(NCc1ccc2c(c1)OCO2)NCc1ccco1` belongs 20 µM (active); to `Cc1ccccc1NC(=O)Cc1nnc(SCC(=O)N2CCN(c3ccccc3)CC2)n1C`, “inactive”. For the compound `Cc1nc(Nc2ccc(S(=O)(=O)N3CCCC3)cc2)c2nnn(Cc3ccccc3)c2n1`, the Potency result was “inactive”.

Consider `COc1ccc(C)cc1-n1nnnc1SCC(=O)c1cc(C)n(Cc2ccco2)c1C`, for which the Potency is 15.8 µM (active).

Consider `COc1ccc(OCC(=O)NCCc2ccc(S(N)(=O)=O)cc2)cc1`, for which the Potency result was “inactive”. The same measure, in the same setting: to `C=CC(=O)c1ccc2ccccc2c1` belongs 11.2 nM (active) and 100 nM (active); to `CC(Cc1cccs1)NC(=O)c1cccc(Cl)c1` (stereo unspecified), “inactive”.

As for `CCN(CCCNC(=O)CSc1cc(=O)n(C)c2cc(Cl)ccc12)Cc1ccccc1`, the Potency result was “inactive”. On the same count and under the same terms, for `Cc1ccc(S(=O)(=O)CCC(=O)OCc2ccccc2)cc1` the value was “inactive”; for `OC(CN=c1sc2ccccc2n1CC(O)COc1ccccc1)COc1ccccc1` (stereo unspecified), 2.82 µM (active). The same measure, in the same setting: to `COC(=O)c1cc(Cl)c(NC(=O)c2ccco2)cc1OC` belongs “inactive”; to `CCOC(=O)N1CCN(CCC(=O)Nc2cc(OC)ccc2OC)CC1`, “inactive”. Regarding `Cc1nc([N+](=O)[O-])c(NCCCO)n1Cc1ccccc1`, the Potency entry is “inactive”. On the same count and under the same terms, to `CCOc1ccc(S(=O)(=O)NCCSc2ccccc2)cc1` belongs 6.31 µM (active); to `C=CCn1c(COc2ccccc2)nnc1SCC(=O)NCC(=O)OCC`, “inactive”. The same measure, in the same setting: for `CSc1nc(N(C)NC(=O)c2cccc(C)c2)c2ccccc2n1` the value was “inactive”. Regarding `CC(=O)Nc1ccc(C(=O)/C=C/c2ccc[nH]2)cc1`, the Potency result was “inactive”. In the case of `Cn1nnnc1NCc1ccc(Cl)c(Cl)c1`, the Potency entry was “inactive”. On the same count and under the same terms, to `O=C(Nc1ccc(F)cc1)N1CCN(c2ccc(F)cc2)CC1` belongs “inactive”; to `OC1CSc2nc3ccccc3n2C1` (stereo unspecified), “inactive”. The same measure, in the same setting: for `O=C1CCCC(O)=C1N=Nc1ccc2ncsc2c1` the value was 25.1 µM (active).

Regarding `O=S(=O)(c1ccccc1)c1nc(-c2ccccc2F)oc1NCc1cccnc1`, the Potency entry is “inactive”.

`C=CCSC1=C(C#N)C(c2cc(Br)c(O)c(OC)c2)CC(=O)N1` (stereo unspecified): the Potency was 25.1 µM (active). The same measure, in the same setting: for `O=C(Nn1cnc2ccccc2c1=O)c1ccccc1` the value was “inactive”.

In the case of `O=C(NCc1ccccc1)C1=C[C@@H](C2CCCCC2)C[C@@H](OCc2ccc(CO)cc2)O1`, the Potency was 12.6 µM (active). Same read-out and setting: for `COc1cc(OC)cc(-c2nc(=S)n3ccsc3n2)c1` the value was “inactive”; for `COc1cc(OC)nc(N/N=C(\c2ccccc2)c2ccncc2)n1`, “inactive”; for `COc1cccc(NC(=O)CC2C(=O)NCCN2C(=S)Nc2ccc(F)cc2)c1` (stereo unspecified), “inactive”.

On to `CN(C(=O)CSc1nnc(-c2c[nH]c3ccccc23)o1)C1CCS(=O)(=O)C1` (stereo unspecified), for which the Potency result was “inactive”.

In the case of `CCOC(=O)c1c(NC(=S)NC(=O)c2ccco2)sc2c1CCCC2`, the Potency result is “inactive”. Same read-out and setting: to `O=c1c2ccccc2c(-c2ccccc2)nn1-c1ccccn1` belongs “inactive”; to `COc1ccc(-c2nc(CN3CCN(c4ncccn4)CC3)c(C)o2)cc1C`, “inactive”. On the same count and under the same terms, for `CC1(C)C(c2cccs2)=[N+]([O-])C2(CCCCC2=O)N1O` (stereo unspecified) the value was 22.4 µM (active); for `CCCCCCCCCCCCCCCCO`, “inactive”; for `CC(C)Cn1c(CN(Cc2ccccc2)Cc2ccccc2)nc2c1c(=O)n(C)c(=O)n2C`, “inactive”.

Consider `CCOC(=O)N1CCN(C(=O)CSc2ccc(Cl)cc2)CC1`, for which the Potency result is “inactive”. As for `CCOc1cc(CNn2c(C)nnc2SCC(=O)NC(C)(C)C)ccc1OCC(=O)NC(C)(C)C`, the Potency entry was “inactive”. Still for that read-out and setting: to `CCn1c(SCC(=O)c2ccc(Cl)s2)nnc1-c1cccs1` belongs “inactive”; to `O=C(NCCc1ccccn1)c1cc(-c2ccc(Cl)cc2)nc2ccccc12`, “inactive”; to `COc1ccc(-c2cc(C(=O)NCc3ccco3)no2)cc1OC`, “inactive”. Still for that read-out and setting: to `O=C(CSc1ncn[nH]1)Nc1nc(-c2cccc([N+](=O)[O-])c2)cs1` belongs 17.8 µM (active). Still for that read-out and setting: for `Cc1cc(CNC(=O)c2cccc([N+](=O)[O-])c2)c2ccccc2n1` the value was “inactive”; for `CCCN(C(=O)CSc1nnnn1C)c1c(N)n(Cc2ccccc2)c(=O)[nH]c1=O`, “inactive”.

Turning to `CCCCC(=O)NNC(=S)NC(=O)C(c1ccccc1)c1ccccc1`, the Potency entry is “inactive”. As for `c1ccc2sc(SCCSc3nc4ccccc4s3)nc2c1`, the activity, negative = inhibition was 3.19% [at 13.5 µM] (inactive).

Consider `O=C(COc1ccc(/C=N/NS(=O)(=O)c2ccccc2)cc1)NCCc1ccccc1`, for which the Potency was 12.6 µM (active). The same measure, in the same setting: to `Cc1nn(C)c(C)c1S(=O)(=O)N1CCC(CO)(Cc2ccc(Cl)cc2)CC1` belongs “inactive”.

As for `COC(=O)CCCC1=CC2=CC(=O)C(C)(OC(=O)c3cccs3)C(=O)C2=CN1c1ccc(CO)cc1` (stereo unspecified), the activity, negative = inhibition is 3.06% [at 13.5 µM] (inactive). Consider `COc1ccc(/C=N/NC(=O)Cn2cc(C(F)(F)F)ccc2=O)cc1`, for which the Potency entry is “inactive”. With `COc1ccc(CN2C(=O)CC(Cc3ccc(C)cc3)C2=O)cc1OC` (stereo unspecified), the Potency result is “inactive”. Take `O=C1C(Cl)=C(N2CCOCC2)C(=O)N1c1ccccc1`: the Potency result was “inactive”. On the same count and under the same terms, to `N#Cc1cnn2cc(CCN3CCOCC3)c(-c3ccc(F)cc3)nc12` belongs “inactive”; to `CCOC(=O)N1CCN(Cc2nc(Cc3cccc(C(F)(F)F)c3)no2)CC1`, “inactive”. On the same count and under the same terms, for `Cc1cccc(OCc2ccc(C(=O)Nc3ccc(F)cc3)cc2)c1` the value was “inactive”; for `C/C(CCc1ccccc1)=N\NC(=O)c1ccc(CN2CCOCC2)cc1`, 25.1 µM (active). Same read-out and setting: to `CC(CCc1ccccc1)NC(=O)c1ccc(Br)o1` (stereo unspecified) belongs “inactive”; to `O=C1CC2(CC(c3ccc(Cl)cc3)=NO2)C(=O)N1c1ccccc1` (stereo unspecified), “inactive”; to `COc1ccc(S(=O)(=O)N2CCCCC2)cc1Br`, “inactive”.

For the compound `Cc1cccc(C)c1NC(=O)Nc1ccccc1-n1ccnc1`, the Potency result is “inactive”. Same read-out and setting: for `CC1=C(C(N)=O)C(c2sccc2C)n2nnnc2N1` (stereo unspecified) the value was 20 µM (active); for `O=C(Cn1c(=S)nc2ccccn21)N1CCc2ccccc2C1`, “inactive”. Take `CCc1nc2sc(C(=O)O)c(N)c2c2c1CCCC2`: the Potency entry is “inactive”.

With `O=C(Nc1ccccc1C(F)(F)F)c1cc(-c2ccc(O)cc2)on1`, the Potency result is “inactive”. On the same count and under the same terms, to `CC1Cc2ccccc2N1C(=O)CSc1nc2ccccc2o1` (stereo unspecified) belongs “inactive”; to `CCn1c(SCC(=O)NCc2ccco2)nnc1-c1ccc(N)cc1`, “inactive”; to `O=C(NCc1ccccc1Cl)C1CCN(S(=O)(=O)N2CCOCC2)CC1`, “inactive”.

As for `COc1cc(OC)nc(NC(=O)CCl)n1`, the Potency entry is “inactive”. Still for that read-out and setting: to `O=C(NNC(=S)Nc1ccc(Br)cc1Cl)c1ccco1` belongs 12.6 µM (active); to `COc1cc(CNC2CCCC2)c(Br)cc1OCc1ccccc1`, “inactive”. Same read-out and setting: for `Cc1ccc(/C=N/NC(=O)CSc2ccccn2)o1` the value was 7.94 µM (active). As for `Cc1ccc(CNC(=O)c2cccnc2Cl)cc1`, the Potency result is “inactive”.

On to `CCOC(=O)Cc1ncccc1C(=O)Nc1ccc(OC(F)(F)F)cc1`, for which the Potency entry is “inactive”.

As for `CCN1CCN(CC(=O)Nc2sc3c(c2C#N)CCC3)CC1`, the Potency result was “inactive”. `CCN(CC)N=Nc1cccc(NC(C)=O)c1`: the Potency entry was “inactive”. The same measure, in the same setting: to `O=c1cc(O)c(-c2cccc(C(F)(F)F)c2)c(Cl)[nH]1` belongs “inactive”.

In the case of `Cc1cn(C)c(=O)n(C)c1=O`, the Potency entry was “inactive”. Same read-out and setting: to `COc1ccc(C(=O)Nc2ccc(CN3CCOCC3)cc2)cc1` belongs “inactive”; to `COc1ccc(C(C)=O)cc1CSc1nc2nc(C)cc(C)n2n1`, 20 µM (active). The same measure, in the same setting: for `CN(C)CCSc1nc(N)c2c3c(sc2n1)COC(C)(C)C3` the value was “inactive”; for `N#Cc1c(NC(=O)CCCl)sc2c1CCCCC2`, “inactive”; for `COc1ccc(NC(=O)COC(=O)CNC(=O)C2CCCCC2)cc1`, “inactive”.

`CCCCNC(=O)CSc1nc2ccc(NC(=O)CSc3nnc(COc4ccccc4C)n3C)cc2s1`: the Potency was 3.55 µM (active).

In the case of `COc1ccccc1N(C)S(=O)(=O)c1ccc(Cl)c(C(=O)N2CCC(C(N)=O)CC2)c1`, the Potency entry is “inactive”. Still for that read-out and setting: for `O=C1CC(c2c(F)cccc2Cl)C(n2cncn2)C(O)=C1C1NCCc2ccccc21` (stereo unspecified) the value was “inactive”; for `CS(=O)(=O)N(Cc1ccccc1Cl)c1ccc(C(=O)NCc2cccnc2)cc1`, “inactive”; for `O=C(NCCc1ccc(F)cc1)c1n[nH]c2ccccc12`, “inactive”. Same read-out and setting: to `COC(=O)C1=C(C(=O)c2ccc(C)cc2)C(c2ccccc2)n2nnnc2N1` (stereo unspecified) belongs 7.08 µM (active); to `Cc1cc2c(c(=O)n1Cc1ccco1)C(c1ccccc1)C(C#N)=C(N)O2` (stereo unspecified), “inactive”; to `CCOc1c2ccc(C(=O)NCc3ccc(OC(F)(F)F)cc3)cc2nn1C`, 3.16 µM (active).

As for `O=C(Nc1ccccc1Cl)/C(Cl)=C(\Cl)S(=O)c1ccccc1` (stereo unspecified), the Potency is 10 µM (active). For the compound `CNC(=S)N1CCC(NC(=O)C(Cc2ccc(F)cc2)NC(C)=O)CC1` (stereo unspecified), the Potency entry is “inactive”.

On to `Cc1c(C(=O)NCc2ccccc2)cnn1-c1ccccc1`, for which the Potency entry was “inactive”. As to `O=C(NCCCNc1ccc([N+](=O)[O-])cc1Cl)c1ccccc1F`, the Potency was 15.8 µM (active).
